# Rows were chosen to be rich in hits. Some 3.4% of all compounds tested hit in one or more screens of this group.
# KAT2A inh – GCN5L2 (KAT2A) acetyltransferase inhibition; 390,000 tested, 0.21% active; Q92830; Potency, µM (series often up to 58.9 µM), for inactives: at the highest dose activity change, negative = inhibition, usual class: inhibitors; GCN5L2 HAT assay, ThioGlo1 CoA-SH fluorescence; also: % is scaled to controls: 0 for no effect and ±100 for the full control effect
#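 ThioGlo1-coupled HAT assay: 20nM GCN5L2, 70uM acetyl-CoA, 75uM H3(1-25) peptide, pH 7.5. Fluorescence read at 340/540nm at start and after 20 min at room temperature.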
# GLS inhibitor – glutaminase GLS (human) inhibition; O94925; GLS enzymatic activity, qHTS titration; Potency, µM (highest dose often 45.5 µM), for the others: at the highest dose activity change, negative = inhibition, hits mostly inhibitors; 410,000 tested, 0.21% active; AID 624170; also: % is scaled to controls: 0 for no effect and ±100 for the full control effect
#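 Human kidney-isoform GLS in 45 mM KH2PO4 pH 8.2, 0.02% Tween-20, with compound, started with 1mM L-Glutamine (added stock). Glutamate oxidase/HRP/Amplex red coupled fluorescence read at start and after 30 min at RT.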
# Mito fusion act – mitochondrial division inhibition or fusion activation; S. cerevisiae fusion-defective mutant growth rescue, CellTiterGlo 48 h; Potency, µM (series often up to 46.1 µM), without a hit: at the highest dose growth rescue (activation), hits mostly activators; 320,000 tested, 0.23% active; also: % of control where 0% means no effect; nearly all actives have a fitted effect of over 45% in size
#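 S. cerevisiae fusion-defective temperature-sensitive mutants (e.g. fzo1-1, mgm1-5) grown 48 h at 37C in YPEG (ethanol/glycerol non-fermentable) medium with 23 nl compound per well; growth rescue read as CellTiterGlo luminescence.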
# VDR inh – blocks the human vitamin D receptor. P11473. VDR-SRC2-3 peptide fluorescence polarization, 2 h. Potency, µM, without a hit: max response, negative = inhibition, actives largely listed as inhibitors. 400,000 tested, 0.93% active; also: % is scaled to controls: 0 for no effect and ±100 for the full control effect
#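 Signal is fluorescence polarization, reporting how far test compounds block the interaction of VDR with the SRC2-3 coregulator peptide after a 2 h room-temperature incubation.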
# PKM2 activator – activators of human pyruvate kinase M2. Potency, µM (doses to about 57.5 µM), inactives show at the highest dose activation, most hits filed as activators. 260,000 tested, 0.34% active. P14618. purified PKM2, Kinase-Glo ATP luminescence, activation; response scale: 0% is enzyme alone, no compound. AID 1631; also: % is scaled to controls: 0 for no effect and ±100 for the full control effect; nearly all actives have a fitted effect of over 55% in size
# Target sequence (P14618 whole entry, looked up): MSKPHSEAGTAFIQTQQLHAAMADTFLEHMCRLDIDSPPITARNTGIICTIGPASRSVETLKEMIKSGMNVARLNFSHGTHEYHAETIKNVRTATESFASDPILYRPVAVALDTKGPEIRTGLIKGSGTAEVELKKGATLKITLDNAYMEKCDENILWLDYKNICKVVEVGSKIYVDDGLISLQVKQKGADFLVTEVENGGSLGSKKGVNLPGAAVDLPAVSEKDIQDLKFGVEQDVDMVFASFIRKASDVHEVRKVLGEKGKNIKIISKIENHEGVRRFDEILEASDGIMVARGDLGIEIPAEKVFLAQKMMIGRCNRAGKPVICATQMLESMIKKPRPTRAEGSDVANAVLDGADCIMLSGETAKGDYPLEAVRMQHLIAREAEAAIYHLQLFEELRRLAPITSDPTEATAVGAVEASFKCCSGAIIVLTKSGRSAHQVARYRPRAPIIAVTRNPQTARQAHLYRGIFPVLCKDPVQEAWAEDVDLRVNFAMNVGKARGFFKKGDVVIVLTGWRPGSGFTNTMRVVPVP
#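 hPK-M2, >95% pure; 0.1 mM ADP / 0.5 mM PEP final; imidazole pH7.2 buffer w/ 7 mM MgCl2, 50 mM KCl; 1 h RT; Kinase-Glo lum. Intermediate enzyme activity for dual inhibitor/activator qHTS.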
# PLK1 PBD inh – inhibitors of human PLK1 polo-box domain binding; Plk1 PBD binding of FITC phosphopeptide, fluorescence polarization; Potency, µM, for inactives: max response, negative = inhibition, most hits filed as inhibitors; 360,000 tested, 2.8% active; also: series mostly up to about 57 µM; % is scaled to controls: 0 for no effect and ±100 for the full control effect; nearly all actives have a fitted effect of over 65% in size
# Active calls of the source: *; ? = inconclusive; / = no result given; [ ] = another dose, or the depositor's remark. Calls follow the shape of the dose curve; as a rule, active = well fitted curve in the direction sought with a large enough effect; inconclusive = small, poorly fitted or top-dose-only effect, or another doubt; inactive = no such curve, though single readings can be large; an effect the other way counts as inactive or inconclusive. Potency is read from the fitted curve at half-maximal effect.
SMILES,KAT2A inh,GLS inhibitor,Mito fusion act,VDR inh,PKM2 activator,PLK1 PBD inh
Cc1nc2scc(C)n2c(=O)c1S(=O)(=O)NCCc1ccccc1,-1%,1%,-6%,?,/,12µM*
COCc1ccc2oc(C(=O)O)cc2c1,0%,?,1%,-15%,-2%,3.4µM*
COc1ccc(C(C(=O)NC(C)(C)C)N(CCc2ccccc2)C(=O)CCC(=O)Nc2cc(C)on2)cc1 (stereo unspecified),1%,13%,3%,1%,4%,1%
CC(=O)Nc1cc2c(c(Cl)c1Cl)-c1ccccc1C2=O,/,0%,/,?,/,-14%
N#Cc1cccc(NC(=S)Nc2ccccc2)c1,2%,16%,-3%,-18%,-10%,13µM*
O=C(O)CCc1ccc(-c2ccc(Br)cc2)o1,-12%,5%,5%,?,?,?
CCn1c(-c2ccc(N(C)C)cc2)nc2ccccc21,-3%,21%,-11%,11%,-1%,0%
O=C(c1ccc(Cl)cc1Cl)N1CCc2ccccc21,1%,-3%,1%,-14%,0%,-4%
Cc1[nH]n(-c2ccccc2)c(=O)c1C(c1ccccc1C(=O)O)c1c(C)[nH]n(-c2ccccc2)c1=O,-4%,-1%,1%,-3%,-2%,-4%
N#CC1=C(S)N(c2ccccc2)C(c2ccc(-c3ccc(Cl)c(Cl)c3)o2)NC1=O (stereo unspecified),-25%,-1%,5%,56µM*,7%,?
CCCCNC(=O)N1CCc2ccccc2C1,2%,11%,-7%,?,0%,30µM*
O=C1c2ccccc2C(=O)N1CCc1ccccc1,/,-15%,/,-22%,/,27µM*
Cc1ccc(C(=O)CSc2nc3cc(S(=O)(=O)N4CCOCC4)ccc3o2)cc1,-7%,-4%,14%,-4%,12%,24µM*
Cc1sc(NC(=O)C2CCCC2)c(C#N)c1C,-9%,3%,4%,?,-14%,27µM*
CCCSc1nc(N)nc2c1ncn2C1OC(CO)C(O)C1O (stereo unspecified),/,1%,/,3%,/,-15%
Cn1c(=O)c(C(=O)COC(=O)c2cc(-c3ccco3)nc3ccccc23)c(N)n(CC2CC2)c1=O,-25%,/,-3%,/,?,/
O=C(O)CCC(=O)Nc1ccc(NC(=O)c2ccc(Cl)cc2Cl)c(Cl)c1,-6%,0%,-2%,-11%,0%,21µM*
CCCCNC(=O)Cn1c(SCc2ccccc2C)nc2ccncc21,/,/,/,-2%,/,/
CC(=O)c1ccc(NC(=O)c2noc3c2CSc2ccccc2-3)cc1,-3%,-5%,/,2%,/,/
Cc1cc(S(=O)(=O)Nc2ccc3c(c2)COC3=O)ccc1F,-4%,0%,7%,-7%,11µM*,-13%
CCOC(=O)CSc1c(-c2ccccc2)c2cc(Cl)ccc2[nH]c1=O,17%,3%,1%,-17%,-5%,-28%
O=C(NCCCCNC(=O)c1ccc(F)cc1)c1ccc(F)cc1,-1%,-11%,1%,4%,1%,1%
O=C(c1cn(-c2ccccc2)nc1-c1cccc(Br)c1)N1CCOCC1,-9%,4%,?,11%,0%,-2%
CC(C)(C)OC(=O)N1CCC(c2cc(=O)n3[nH]cc(C(=O)Nc4ccc(F)c(Cl)c4)c3n2)CC1,-11%,?,0%,-6%,1%,24µM*
CC(C)(C)OC(=O)N[C@@H](Cc1ccccc1)c1nnc(SCC(N)=O)o1,0%,-2%,1%,-28%,-9%,-9%
SMILES,KAT2A inh,GLS inhibitor,Mito fusion act,VDR inh,PKM2 activator,PLK1 PBD inh
CCn1nc(C)c(CNC(=O)c2cc(COc3ccccc3SC)on2)c1C,-4%,-2%,1%,-5%,/,0%
Cc1ccc(S(=O)(=O)c2nc(S(=O)(=O)CCO)sc2N2CCOCC2)cc1,-4%,5%,5%,-18%,/,30µM*
Oc1ccc(-c2cn3c(n2)SCC3)cc1,-3%[0.501 µM],9%,0%,-6%,-5%,-10%
COC(=O)c1ccccc1NC(=O)c1cc2nc(-c3ccc(OC)cc3)cc(C(F)(F)F)n2n1,-6%,7%,/,13%,/,/
C[C@@H](O[C@H]1OCCN(Cc2n[nH]c(=O)[nH]2)[C@@H]1c1ccc(F)cc1)c1cc(C(F)(F)F)cc(C(F)(F)F)c1,/,-1%,/,/,/,/
CCc1ccccc1NC(=S)N1CCNC(=O)C1CC(=O)OC (stereo unspecified),-7%,15%,0%,-18%,0%,21µM*
CN(C)S(=O)(=O)c1cccc(NC(=O)CSc2cccc3cccnc23)c1,-3%,?,15%,-6%,?,11µM*
O=C(NCC1CCCO1)c1ccc2c(c1)N(Cc1ccccc1)C(=O)CS2 (stereo unspecified),-3%,20%,21%,-18%,/,30µM*
C/C(=N\NC(=O)c1ccc([N+](=O)[O-])cc1)c1cc2ccccc2oc1=O,49%,-14%,0%,-25%,0%,30µM*
CCCn1nc([N+](=O)[O-])c(C(C#N)c2nc3ccccc3s2)c(Cl)c1=O (stereo unspecified),-5%,29%,-19%,?,-16%,24µM*
COc1ccc2c(c1)c[n+](C)c1c3cc(OC)c(OC)cc3ccc21,/,?,/,/,/,12µM*
Cc1c(C(=O)N(C)Cc2ccccc2)oc2ccc(S(=O)(=O)N3CCCC3)cc12,-18%,-20%,-1%,12%,?,-10%
Cc1ccc(OCCNc2ccc(C(F)(F)F)cc2[N+](=O)[O-])cc1,-3%,1%,-1%,-1%,-4%,-5%
O=C(O)c1cccc(N2C(=O)/C(=C/c3ccc(SCc4ccc(Cl)cc4)o3)SC2=S)c1,22µM*,?,9%,-30%,-6%,?
O=C(CSc1nncc2ccccc12)Nc1cccc(C(=O)O)c1,-2%,0%,3%,-17%,1%,19µM*
COc1ccc(CC(=O)Nc2nc3ccccc3s2)cc1S(=O)(=O)N1CCOCC1,1%,58%,-4%,?,7%,21µM*
COc1ccc(-c2noc(-c3cccnc3NCc3ccco3)n2)cc1,-3%,-4%,/,17%,/,/
COc1ccc(Oc2c(O)c3ccccc3n(C)c2=O)cc1,-9%,6%,?,-5%,-5%,4%
Cc1cc(C)n2nc(SCc3cc(=O)oc4cc(C)c(C)cc34)nc2n1,-1%,/,0%,/,-9%,/
CN(Cc1ccccn1)C(=O)C1CCC(=O)N(CCc2ccc(Cl)cc2)C1 (stereo unspecified),-6%,-12%,23%,3%,/,-24%

# Screening results: PubChem BioAssay, National Center for Advancing Translational Sciences (NCATS)
